Measured values: PubChem BioAssay (NCI)
This is part of a sample that, as a whole, favours compounds with a hit. Of some 83,000 tested, about 20% had one in any assay.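 Values shown are percent growth following 48 h exposure of cells in 96-well plates to a single concentration of compound; below 10 was considered active.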 Calls of active or inactive are those of the source.

How the values were obtained:
Assay in all cases: NCI-60 one-dose screen, 48 h (100 = growth as untreated, 0 = no growth, -100 = all killed)
Conditions in all cases: 10 µM unless noted
[1] = system: SK-MEL-2 melanoma
[2] = system: EKVX NSCLC
[3] = system: SN12C renal
[4] = system: UO-31 renal
[5] = system: TK-10 renal
[6] = system: ACHN renal
[7] = system: CAKI-1 renal
[8] = system: A498 renal
[9] = system: CCRF-CEM leukemia
[10] = system: RPMI-8226 leukemia
[11] = system: OVCAR-8 ovarian
[12] = system: OVCAR-5 ovarian
[13] = system: OVCAR-4 ovarian
[14] = system: SK-OV-3 ovarian
[15] = system: IGROV1 ovarian
[16] = system: OVCAR-3 ovarian
[17] = system: HS 578T breast
[18] = system: NCI/ADR-RES ovarian
[19] = system: SR leukemia

Measured: growth

COc1ccc(C(=O)/C=C/c2cccc3ccccc23)cc1S(N)(=O)=O
active: [2] -6.08% | [3] 6.92% | [4] -68.9% | [6] -27.1% | [9] 4.74% | [10] -10.6% | [11] -13.6% | [12] 1.13% | [16] -50.7%
inactive: [1] 45.8% | [5] 22.6% | [7] 13.9% | [8] 107% | [13] 43.5% | [14] 44.7% | [15] 38.7% | [17] 55.2% | [18] 15.1%

COc1ccc(C(=O)/C=C/c2c(F)cccc2Cl)cc1S(N)(=O)=O
active: [2] 8.71% | [4] 0.59% | [6] -13.8% | [9] 6.01% | [10] -10.1% | [11] 3.5% | [16] -63.4%
inactive: [1] 25.1% | [3] 12.8% | [5] 27.4% | [7] 16.4% | [8] 74% | [12] 25% | [13] 42.9% | [14] 27% | [15] 21.6% | [17] 27% | [18] 12.2%

CC(=O)OCC1OC(OC2C(COC(C)=O)OC(n3cc(COc4ccc5ccc(=O)oc5c4)nn3)C(OC(C)=O)C2OC(C)=O)C(OC(C)=O)C(OC(C)=O)C1OC(C)=O (stereo not given)
inactive: [1] 113% | [2] 107% | [3] 98.3% | [4] 74.7% | [5] 108% | [6] 102% | [7] 88.1% | [8] 116% | [9] 100% | [19] 98.1% | [10] 97.3% | [11] 106% | [12] 112% | [13] 115% | [14] 109% | [15] 111% | [16] 113% | [17] 89.2% | [18] 99.9%

N#Cc1ccc(C(=O)Nn2c(N)cc3ccccc3c2=O)cc1
inactive: [1] 104% | [2] 85.8% | [3] 89.9% | [4] 64.9% | [5] 119% | [6] 92.9% | [7] 78% | [8] 113% | [9] 94.7% | [19] 76% | [10] 86.5% | [11] 98.1% | [12] 103% | [13] 97.4% | [14] 85.8% | [15] 92.9% | [16] 105% | [18] 98.3%

O=C(NNc1nc2cc(F)ccc2n2c(CN3CC4CNCC4C3)ccc12)c1ccncn1 (stereo not given)
inactive: [1] 42.7% | [2] 12.7% | [4] 15.6% | [5] 29.9% | [7] 12.1% | [8] 59% | [9] 12.7% | [10] 21.6% | [11] 13% | [12] 34.8% | [13] 28.6% | [14] 31.5% | [15] 22.1% | [16] 43.1% | [17] 45.3% | [18] 59.8%
active: [3] 7.46% | [6] 8.07%

CC(C)c1ccc2c(N)c(C(=O)Nc3cccc(C(F)(F)F)c3)sc2n1
inactive: [1] 89.5% | [2] 47.4% | [3] 76.2% | [4] 77.9% | [5] 97.3% | [6] 76% | [7] 74% | [8] 143% | [9] 38.9% | [19] 40.4% | [10] 32.1% | [11] 90.7% | [12] 85% | [13] 78.1% | [14] 87.2% | [15] 108% | [16] 94.1% | [18] 71.7%

NS(=O)(=O)c1ccc(-n2cc(-c3cccc(NC(=O)c4cc(Cl)cc(Cl)c4)c3)nn2)cc1
inactive: [1] 96.7% | [2] 88.8% | [3] 88% | [4] 115% | [5] 114% | [6] 95.8% | [7] 94.2% | [8] 135% | [9] 56.7% | [10] 92.6% | [11] 26.8% | [12] 81.2% | [13] 73.6% | [14] 90.2% | [15] 101% | [16] 48.2% | [17] 89.2% | [18] 92.7%

CN1CCN(c2ccc(C(=O)/C=C/c3ccc(Br)cc3)cc2)CC1
active: [10] -0.714% | [11] 2.63%
inactive: [1] 85.4% | [2] 51.8% | [3] 13.9% | [4] 18.8% | [5] 38.4% | [6] 30.8% | [7] 30.8% | [8] 96% | [9] 18.2% | [12] 39.5% | [13] 61% | [14] 15.8% | [15] 39.4% | [16] 17.7% | [17] 89.6% | [18] 45.1%
